Calls of active or inactive are those of the source. The calls were made as follows: active = hit-call score of the fitted dose curve at least 0.9, where 1 is the maximum; inactive = score below 0.9.

A short description of the experiment: ATG_NF_kB_CIS: Attagene CIS-FACTORIAL HepG2 Assay for human Nuclear Factor Kappa B (NF-kB) (AID 2282991). To be noted: HepG2 Attagene cis-factorial NF-kB reporter mRNA; actives raise or lower the signal. The protocol: ATG_CIS is a cell-based, multiplexed-readout assay that uses HepG2, a human liver cell line, with measurements taken at 24 hours after chemical dosing in a 24-well plate.ATG_NF_kB_CIS is one of 52 assay component(s) measured or calculated from the ATG_CIS assay. It is designed to make measurements of mRNA induction, a form of inducible reporter, as detected with fluorescence intensity signals by Reverse transcription polymerase chain reaction (RT-PCR) and Capillary electrophoresis technology.Data from the assay component ATG_NF_kB_CIS was analyzed into 1 assay endpoint. This assay endpoint, ATG_NF_kB_CIS, was analyzed with bidirectional fitting relative to DMSO as the negative control and baseline of activity. Using a type of inducible reporter, measures of mRNA for gain or loss-of-signal activity can be used to understand the reporter gene at the transcription factor-level as they relate to the gene NFKB1. Furthermore, this assay endpoint can be referred to as a primary readout, because this assay has produced multiple assay endpoints where this one serves a reporter gene function. To generalize the intended target to other relatable targets, this assay endpoint is annotated to the dna binding intended target family, where the subfamily is NF-kappa B.
Human liver HepG2 cells are transiently transfected with multiple reporter transcription units (MRTUs) in 6-well plates using FuGene 6 reagent (Roche; 3 ml FuGene/1 mg DNA). The MRTU constructs are regulated by a cis-regulating element (promoter). […] A major difference between the CIS and TRANS system is that in CIS activities of endogenous TFs are measured, whereas the TRANS assay evaluates changes in activities of exogenous, chimeric NR-Gal4 proteins. […] At the end of 24 hour incubation, total RNA was isolated using TriZol reagent (Invitrogen). The isolated RNA is then reverse-transcribed using oligo(dT) primer and Mo-MLV reverse transcriptase (Invitrogen) with DNAse I (Ambion) treatment for 30 min. The one-tenth of the produced cDNA was amplified by PCR using Taq DNA polymerase (Invitrogen) and two reporter sequence-specific primers. The PCR products were fluorescently labeled by primer extension with 6-arboxyfluorescein (6-FAM) 5'-labeled reporter sequence-specific primer (2 min at 95 C, 20 s at 68 C and 10 min at 72 C) and these products were digested with 5U of HpaI (New England Biolabs) for 2h at 37 C. The fragments were purified using Qiaquick PCR columns (Qiagen), analyzed on an ABI 3130xL genetic analyzer (Applied Biosystems) with peak positions identified by using a set of X-rhodamine (ROX)-labeled MapMarker1000 molecular weight standards (BioVentures). The raw capillary electrophoresis data was processed using Attagraph software (Attagene).
On to `CN=C=S`, for which the compound was classed as inactive.
Next, `O=c1n(Cl)c(=O)n(Cl)c(=O)n1Cl`: “inactive”.
Then `CC(C)N1C(=O)N(c2ccccc2)CSC1=NC(C)(C)C`, with “inactive”; and `C=C(C)CN(CC)c1c([N+](=O)[O-])cc(C(F)(F)F)cc1[N+](=O)[O-]`, with “inactive”; and `CC1(C)C(C=C(Cl)Cl)C1C(=O)OC(C#N)c1cccc(Oc2ccccc2)c1` (stereo not given), with “inactive”.
Take `COc1ccc(-c2ccccc2)cc1NNC(=O)OC(C)C`: the outcome was inactive.
Turning to `CC(C)=CC1C(C(=O)OCc2coc(Cc3ccccc3)c2)C1(C)C` (stereo not given), the call was inactive.
Consider `OC(c1ccc(Cl)cc1)(c1ccc(Cl)cc1)C(Cl)(Cl)Cl`, for which the result was inactive.
Then `Nc1c(Cl)c(F)nc(OCC(=O)O)c1Cl`, with “inactive”; and `Clc1nc(Cl)nc(Nc2ccccc2Cl)n1`, with “inactive”.
Next, `Nc1cnn(-c2ccccc2)c(=O)c1Cl`: “inactive”; `CC(C)N1C(=O)c2ccccc2NS1(=O)=O`: “inactive”; `O=C(O)c1c(Cl)ccc2cc(Cl)cnc12`: “inactive”.
`CCSC(=O)N1CCCCCC1`: the compound was called inactive.
In the case of `O=P(O)(O)CCCl`, the result was inactive.
Regarding `Nc1c(Cl)c(Cl)nc(C(=O)O)c1Cl`, the outcome was inactive.
Turning to `Cc1cc(C)nc(Nc2ccccc2)n1`, the compound was classed as inactive.
Next, `COC(=O)NS(=O)(=O)c1ccc(N)cc1`: “inactive”.
With `N#CN=C1SCCN1Cc1ccc(Cl)nc1`, the outcome was inactive.
Turning to `COC(=O)NC(=S)Nc1ccccc1NC(=S)NC(=O)OC`, the compound was classed as inactive.
Next, `CNC(=O)Oc1cccc2ccccc12`: “inactive”; `COP(=O)(OC)O/C(C)=C/C(=O)N(C)C`: “inactive”.
Take `CCOc1nc(C(Cl)(Cl)Cl)ns1`: the call was inactive.
Take `O=C(Nc1ccccc1-c1ccc(Cl)cc1)c1cccnc1Cl`: the compound was classed as inactive.
For the compound `N#Cc1c[nH]cc1-c1cccc2c1OC(F)(F)O2`, the compound was called inactive.
Then `COc1cc(Cl)c(OC)cc1Cl`, with “inactive”; and `CC1(C)C(C(=O)OC(C#N)c2cccc(Oc3ccccc3)c2)C1(C)C` (stereo not given), with “inactive”; and `CS(=O)(=O)c1cc(C(F)(F)F)ccc1C(=O)c1cnoc1C1CC1`, with “inactive”.
With `CC(C)Oc1cccc(NC(=O)c2ccccc2C(F)(F)F)c1`, the compound was called inactive.
Take `CCOc1cc(C(C)(C)C)ccc1C1COC(c2c(F)cccc2F)=N1` (stereo not given): the outcome was inactive.
`CCN(CC)c1nc(C)cc(OP(=S)(OC)OC)n1`: the call was inactive.
Consider `CCCN(CC)CC1COC2(CCC(C(C)(C)C)CC2)O1` (stereo not given), for which the result was inactive.
Regarding `CCCC(=NOCC)C1=C(O)CC(CC(C)SCC)CC1=O` (stereo not given), the compound was classed as inactive.
`CCOP(=S)(OCC)Oc1nc(Cl)n(C(C)C)n1`: the compound was classed as inactive.
Then `CCOP(=O)(OCC)Oc1nc(Cl)c(Cl)cc1Cl`, with “inactive”; and `COc1cc(OC)nc(NC(=O)NS(=O)(=O)c2ncccc2OCC(F)(F)F)n1`, with “inactive”.
As to `CNC(=O)N(C)c1nnc(C(C)(C)C)s1`, the compound was called inactive.
Then `CCOc1nc(F)cc2nc(S(=O)(=O)Nc3c(Cl)cccc3Cl)nn12`, with “inactive”.
Take `COCC(C)N(C(=O)CCl)c1c(C)csc1C` (stereo not given): the call was inactive.
Next, `CS(=O)(=O)c1ccc(C(=O)C2C(=O)CCCC2=O)c([N+](=O)[O-])c1`: “inactive”.

The record behind these values is PubChem BioAssay (EPA / NIEHS).
